CRFR2-BP ag: agonists of CRF-BP/CRF-R2 complex, primary screen, cell-based, HEK293, calcium dye fluorescence, uHTS; calcium dye fluorescence (FLIPR); percent of saturating CRF peptide response; activation, % at 13.2 µM; AID 588473, 2011; 0.46% of 350,000 active;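 active means activation of at least 50%, plus an integration ratio under a set limit after plate pattern correction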
ANO1 block: TMEM16A chloride channel inhibitors, primary screen, cell-based, HTS | HEK293 TMEM16A/YFP iodide influx fluorescence, ionomycin | normalized B-score (activity score, 25-100; higher = stronger inhibition) at 10 µM | 1.2% of 310,000 active | AID 588511, 2011;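 active means ratio plate-corrected score three or more library SD toward inhibition, starting fluorescence score within five deviations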;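 further: score derived from kinetic fluorescence span divided by baseline fluorescence per well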
CRFR2-BP antag: antagonists of CRF-BP/CRF-R2 complex, primary screen, cell-based, HEK293, calcium dye fluorescence, uHTS; inhibition, % at 11.8 µM; CRF-induced calcium fluorescence; 0.59% of 350,000 active; AID 588475, 2011;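 active means inhibition of the ligand-induced calcium signal above about 50% at the single tested concentration, limit read from the data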
cardiac RTF act: cardiac RTF calcium sensitivity activators, primary screen, biochemical, IANBD-TnC fluorescence, EC20 calcium. Troponin I, cardiac muscle (Homo sapiens) + Troponin T, cardiac muscle (Homo sapiens) + …. IANBD-labeled TnC RTF fluorescence at EC20 calcium; 0% EC20 calcium, 100% full calcium. activation, % at 7.2 µM. 0.24% of 340,000 active. AID 493008, 2010;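 active means activation above the mean over all tested compounds plus 3 SD, cut at about 30% in these data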;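 further: rise in fluorescence read as greater calcium sensitivity of cardiac thin filaments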
TMEM16A act: TMEM16A chloride channel activators or potentiators, primary screen, cell-based, HTS; 0.3% of 340,000 active; Anoctamin-1 (Mus musculus), Q8BHY3; HEK293 TMEM16A/YFP-H148Q/I152L, iodide quench fluorescence; active compounds read low; B-score at 10 µM;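 active means fluorescence-ratio B-score plate-corrected deviation score at least 3 library SD below zero, with starting fluorescence score within 5 deviations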;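 further: channel opened by trigger with iodide after compound preincubation; score built on the fluorescence ratio of max minus min over baseline; more negative score means more quench and so TMEM16A activation or potentiation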
Cardiac RTF inh: cardiac RTF calcium sensitivity inhibitors, primary screen, biochemical, IANBD-TnC fluorescence, EC70 calcium; Troponin I, cardiac muscle (Homo sapiens) + Troponin T, cardiac muscle (Homo sapiens) + …; IANBD-labeled cardiac RTF, Ca2+ fluorescence; inhibition, % at 7.15 µM; AID 493244, 2011; 0.12% of 340,000 active;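 active means inhibition above the mean inhibition of all tested compounds plus 3 SD, cut at about 17% in these data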;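 further: assay run at fixed EC70 calcium of 1.6 mM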
TMEM16A reconf: TMEM16A chloride channel inhibitors, confirmation, cell-based, re-confirmation; shares compounds with ANO1 block; HEK293 TMEM16A/YFP-H148Q, iodide quench fluorescence; ionomycin added to raise cell calcium; inhibition, % at 10 µM; 39% of 2,300 active;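 active means mean duplicate percent inhibition, scaled so buffer wells are 0 and the reference blocker 100, over three buffer SD above buffer mean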
HEK293 Ca mobil: calcium mobilization in TMEM16A/YFP HEK293 cells, confirmation, counter-screen for TMEM16A inhibitor project; 2% of 2,300 active; shares compounds with ANO1 block; Fluo4 calcium mobilization; calcium response (% of ionomycin), % at 10 µM;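 active means duplicate-averaged calcium signal over 20% of the ionomycin maximum, relative to buffer baseline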;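 further: each well's signal is peak minus trough fluorescence divided by its pre-addition baseline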
Parental YFP cnt: iodide YFP quench changes in parental YFP-HEK293, counter-screen for TMEM16A inhibitor project, cell-based; AID 652233, 2013; 2,300 tested, under 10 active; YFP ratio F(max-min)/F0 at 10 µM; ionomycin; shares compounds with ANO1 block;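 active means yellow fluorescent protein signal ratio exceeding the buffer control mean by over 5 SD of those controls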;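 further: ratio is mean of duplicate wells from kinetic YFP trace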
ClC-1 rat inh: ClC-1 chloride channel inhibition, selectivity assay for TMEM16A inhibitor project, cell-based, voltage-dependent ClC-1 | ratio percent, % at 10 µM | CHO ClC-1-YFP, iodide influx fluorescence quench; iodide control reads 0, buffer control 100 | shares compounds with ANO1 block | AID 652236, 2013 | 2,300 tested, under 10 active;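 active means duplicate-mean ratio percent above the mean of iodide-only control wells, which defines zero, plus 5 of their SD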;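 further: higher percent means stronger block of ClC-1 iodide influx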
Target sequence (P35524 whole entry, looked up): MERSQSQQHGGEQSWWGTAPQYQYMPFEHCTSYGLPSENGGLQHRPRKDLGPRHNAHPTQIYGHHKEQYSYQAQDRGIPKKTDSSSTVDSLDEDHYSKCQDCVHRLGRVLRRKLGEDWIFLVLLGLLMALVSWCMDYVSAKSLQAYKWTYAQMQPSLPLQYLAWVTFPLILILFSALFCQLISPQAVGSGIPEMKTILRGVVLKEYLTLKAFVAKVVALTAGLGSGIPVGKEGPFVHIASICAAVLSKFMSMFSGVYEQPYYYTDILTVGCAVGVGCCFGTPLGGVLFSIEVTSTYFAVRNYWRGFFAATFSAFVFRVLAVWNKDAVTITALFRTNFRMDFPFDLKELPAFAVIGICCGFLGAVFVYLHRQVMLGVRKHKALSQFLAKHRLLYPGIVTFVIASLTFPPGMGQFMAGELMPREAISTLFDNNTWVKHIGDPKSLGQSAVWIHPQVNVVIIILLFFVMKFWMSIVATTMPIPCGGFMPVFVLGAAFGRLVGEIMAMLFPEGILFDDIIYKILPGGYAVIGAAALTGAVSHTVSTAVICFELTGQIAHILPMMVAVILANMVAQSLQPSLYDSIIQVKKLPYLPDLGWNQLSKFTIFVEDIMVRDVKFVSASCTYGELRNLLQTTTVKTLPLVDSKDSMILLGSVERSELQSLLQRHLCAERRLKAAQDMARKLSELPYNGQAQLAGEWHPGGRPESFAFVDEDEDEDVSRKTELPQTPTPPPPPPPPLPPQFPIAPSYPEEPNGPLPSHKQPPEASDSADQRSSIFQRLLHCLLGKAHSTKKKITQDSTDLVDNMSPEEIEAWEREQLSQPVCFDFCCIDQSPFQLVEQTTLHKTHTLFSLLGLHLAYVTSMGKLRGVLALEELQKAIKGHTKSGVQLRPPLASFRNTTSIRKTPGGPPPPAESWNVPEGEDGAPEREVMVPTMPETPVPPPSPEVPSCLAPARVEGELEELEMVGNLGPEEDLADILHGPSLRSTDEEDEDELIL
Large screens that a line does not name were inactive (follow-up assays come after a bar, where shown). An excerpt weighted towards active compounds, which were near 2.4% of everything screened.

COc1ccc(COC(=O)c2sc3nc4n(c(=O)c3c2C)CCC4)cc1	none
S=c1[nH]nc(-c2cc(-c3ccccc3)n[nH]2)n1/N=C/C=C/c1ccco1	none (no result: cardiac RTF act, Cardiac RTF inh)
COc1ccc(C2CC(=O)c3c(C)nc(N4CCN(Cc5ccccc5)CC4)nc3C2)cc1OC (configuration not stated)	ANO1 block 100 | TMEM16A reconf 26.0% | HEK293 Ca mobil inactive | Parental YFP cnt inactive | ClC-1 rat inh inactive
COC(=O)c1ccccc1NC(=O)CSc1nnnn1CC(=O)O	none
COc1ccc(-c2cn(Cc3ccc(C(=O)c4ccccc4)cc3)nn2)cc1	ANO1 block 25 (no result: cardiac RTF act, TMEM16A act, Cardiac RTF inh) | TMEM16A reconf 27% | HEK293 Ca mobil inactive | Parental YFP cnt inactive | ClC-1 rat inh inactive
CC(C)CN1C(=O)c2ccc(NC(=O)Cc3ccccc3)cc2C1=O	none
COc1ccccc1CN=Cc1[nH]c2ccc(Br)c(Cl)c2c1O	none | TMEM16A reconf 16% | HEK293 Ca mobil inactive | Parental YFP cnt inactive | ClC-1 rat inh inactive
COc1ccc(C)cc1NC(=O)CSc1nnc(COc2ccc(C)cc2)n1Cc1ccco1	ANO1 block 25 | TMEM16A reconf inactive | HEK293 Ca mobil inactive | Parental YFP cnt inactive | ClC-1 rat inh inactive
C=CCNC(=O)c1onc(CSc2ccc(C(C)C)cc2)c1C(=O)O	ANO1 block 25 | TMEM16A reconf inactive | HEK293 Ca mobil inactive | Parental YFP cnt inactive | ClC-1 rat inh inactive
COC(=O)[C@@]12CCCN1[C@H](c1ccc(-c3ccc(C(C)=O)cc3)c(OC)c1)[C@H]1C(=O)N(C)C(=O)[C@H]12	none
COC(=O)C(C)Oc1ccc(Cl)c(CN2OCC(C)(C)C2=O)c1 (configuration not stated)	none
N#Cc1c(C(F)(F)F)cc(=O)n2c1[nH]c1ccccc12	ANO1 block 100 | TMEM16A reconf 35% | HEK293 Ca mobil 22% | Parental YFP cnt inactive | ClC-1 rat inh inactive
CC1(C)NC(=O)N(CN2C(=O)NC(C)(C)C2=O)C1=O	none | TMEM16A reconf inactive | HEK293 Ca mobil inactive | Parental YFP cnt inactive | ClC-1 rat inh inactive
O=C(CCNC(=O)C1CCN(S(=O)(=O)c2ccc(F)cc2)CC1)NCc1ccccc1Cl	none
O=S(=O)(NC1CCCCC1N1CCN(c2ccc(F)cc2)CC1)c1ccccc1 (configuration not stated)	none
O=C(NCCn1cc(SCc2ccccc2)c2ccccc21)c1ccccc1F	ANO1 block 25 | TMEM16A reconf inactive | HEK293 Ca mobil inactive | Parental YFP cnt inactive | ClC-1 rat inh inactive
Cc1ccc(N(CC(=O)N2CCCC2)S(C)(=O)=O)c(C)c1	none
Cc1nn(Cc2ccc(C(=O)Nc3nc4c(C)cccc4s3)o2)c(C)c1Br	ANO1 block 100 | TMEM16A reconf inactive | HEK293 Ca mobil inactive | Parental YFP cnt inactive | ClC-1 rat inh inactive
Cc1ccc(C2=CC(c3ccc(C)cc3)n3ncnc3N2)cc1 (configuration not stated)	none
O=S(=O)(c1ccc(Oc2ccc(Br)cc2)cc1)N1CCOCC1	none
CN1C(=O)/C(=C\c2ccccc2OCc2ccccc2)SC1=S	none
Nc1ccc(N=Nc2ccccc2)c(N)n1	none
O=C(Cn1c(=O)n(CCCCC(=O)NC2CCCC2)c(=O)c2ccccc21)NCCC1=CCCCC1	ANO1 block 100 | TMEM16A reconf inactive | HEK293 Ca mobil inactive | Parental YFP cnt inactive | ClC-1 rat inh inactive
O=C(c1ccco1)[C@@H]1[C@@H]2C(=O)N(c3ccc(F)cc3)C(=O)[C@@H]2[C@H]2C=Cc3ccccc3N21	none
Cc1ccc(-n2c(SCC(N)=O)nc3c(c2=O)C2(CCCC2)Cc2ccccc2-3)cc1	ANO1 block 25 | TMEM16A reconf 39.0% | HEK293 Ca mobil inactive | Parental YFP cnt inactive | ClC-1 rat inh inactive
O=c1c(-c2n[nH]c(=S)o2)cccn1Cc1ccccc1	none
c1ccc2[nH]c(CSc3ncnc4c3oc3ccccc34)nc2c1	ANO1 block 100 | TMEM16A reconf 22% | HEK293 Ca mobil inactive | Parental YFP cnt inactive | ClC-1 rat inh inactive
CCN(CC)S(=O)(=O)c1cccc(C(=O)Nc2ccc(C#N)cc2)c1	ANO1 block 100 | TMEM16A reconf inactive | HEK293 Ca mobil inactive | Parental YFP cnt inactive | ClC-1 rat inh inactive
COC(=O)c1ccc(N2NC(=O)/C(=C/c3cc(OC)c(O)c(OC)c3)C2=O)cc1	none | TMEM16A reconf inactive | HEK293 Ca mobil inactive | Parental YFP cnt inactive | ClC-1 rat inh inactive
O=C(Nc1ccc(S(=O)(=O)NCCc2ccccc2)cc1)c1ccncc1	ANO1 block 100 | TMEM16A reconf 19% | HEK293 Ca mobil inactive | Parental YFP cnt inactive | ClC-1 rat inh inactive
O=C1C2C(C(=O)N1/N=C/c1cc(Br)cc([N+](=O)[O-])c1O)C1C=CC2C12CC2 (configuration not stated)	none | TMEM16A reconf 19.0% | HEK293 Ca mobil inactive | Parental YFP cnt inactive | ClC-1 rat inh inactive
O=c1c(Sc2ccccc2)c(C(F)(F)F)[nH]n1-c1ccccc1	ANO1 block 100, CRFR2-BP antag 80.7 | TMEM16A reconf 23.5% | HEK293 Ca mobil inactive | Parental YFP cnt inactive | ClC-1 rat inh inactive
Cc1cc2n(n1)C(c1cn(-c3ccccc3)nc1C)Nc1c(C)cccc1-2 (configuration not stated)	none | TMEM16A reconf inactive | HEK293 Ca mobil inactive | Parental YFP cnt inactive | ClC-1 rat inh inactive
N#Cc1cccc(NC(=O)CC2CCCC2)c1	none
CCN(CC)c1c(-c2ccccc2)c2cc(C)ccc2[nH]c1=O	ANO1 block 25 | TMEM16A reconf inactive | HEK293 Ca mobil inactive | Parental YFP cnt inactive | ClC-1 rat inh inactive
CCOc1ccc(-n2c(=S)sc3c(=O)[nH]c(SCC(=O)C(C)(C)C)nc32)cc1	ANO1 block 100 | TMEM16A reconf 33.5% | HEK293 Ca mobil inactive | Parental YFP cnt inactive | ClC-1 rat inh inactive

Screening data as filed in PubChem.
